# From ChEMBL document CHEMBL3988442, “University of Dundee, Small-Polar-MMV Screening Library” (2021)
# For some assays here: Entries with a potency or affinity are not part of this list.
# Legend:
# Design in all cases: scale not given: direction of the effect not stated beside the values
# [1] = biological target: Protein translocase subunit SecA (Escherichia coli (strain K12)) (UniProt P10408); experiment: Assay to Identify E. coli SecA ATPase Inhibitors; format: functional; conditions: 30 µM
# [2] = biological target: T1, Ubiquitin-activating enzyme e1, putative (Leishmania donovani (strain BPK282A1)) (UniProt E9BSI1); experiment: Leishmania donovani Ubiquitin Activating Enzyme (LdE1); format: functional; conditions: 30 µM
# T1 sequence (whole entry): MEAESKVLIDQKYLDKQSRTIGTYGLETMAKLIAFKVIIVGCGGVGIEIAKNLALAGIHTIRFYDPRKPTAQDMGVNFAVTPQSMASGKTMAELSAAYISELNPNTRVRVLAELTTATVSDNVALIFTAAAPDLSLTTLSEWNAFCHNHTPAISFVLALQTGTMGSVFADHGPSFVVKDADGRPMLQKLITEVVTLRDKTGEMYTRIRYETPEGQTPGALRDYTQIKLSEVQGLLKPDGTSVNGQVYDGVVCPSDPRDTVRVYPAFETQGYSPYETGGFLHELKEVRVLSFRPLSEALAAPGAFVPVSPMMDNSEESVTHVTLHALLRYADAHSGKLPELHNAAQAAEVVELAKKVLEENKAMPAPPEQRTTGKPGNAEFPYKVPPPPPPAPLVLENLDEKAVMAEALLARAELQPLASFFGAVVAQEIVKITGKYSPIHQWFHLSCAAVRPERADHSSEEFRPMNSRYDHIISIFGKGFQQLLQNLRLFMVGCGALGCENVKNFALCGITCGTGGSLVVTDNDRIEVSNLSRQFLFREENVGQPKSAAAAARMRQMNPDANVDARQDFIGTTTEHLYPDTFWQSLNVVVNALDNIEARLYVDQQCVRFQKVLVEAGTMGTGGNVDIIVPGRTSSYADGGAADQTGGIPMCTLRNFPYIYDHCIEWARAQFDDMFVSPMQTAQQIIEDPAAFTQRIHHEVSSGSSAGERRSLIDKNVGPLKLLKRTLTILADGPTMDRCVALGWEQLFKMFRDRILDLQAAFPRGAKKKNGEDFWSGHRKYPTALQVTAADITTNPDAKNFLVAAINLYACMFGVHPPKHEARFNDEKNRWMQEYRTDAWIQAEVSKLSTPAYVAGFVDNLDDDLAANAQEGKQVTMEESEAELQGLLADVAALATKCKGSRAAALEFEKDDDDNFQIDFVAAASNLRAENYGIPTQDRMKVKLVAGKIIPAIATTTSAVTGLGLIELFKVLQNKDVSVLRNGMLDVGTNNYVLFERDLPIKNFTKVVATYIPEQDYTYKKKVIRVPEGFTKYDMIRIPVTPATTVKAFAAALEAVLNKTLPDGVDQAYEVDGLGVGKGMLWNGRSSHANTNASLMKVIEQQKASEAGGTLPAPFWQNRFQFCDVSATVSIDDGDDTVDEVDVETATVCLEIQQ
# [3] = biological target: Sialic acid-binding Ig-like lectin 9 (Homo sapiens) (UniProt Q9Y336); experiment: Hs-Siglec9 ALPHAscreen SOP 20170721; conditions: 10 µM
# [4] = tested on: Trypanosoma cruzi; experiment: Trypanosoma cruzi phosphomannomutase and mannose-1-phosphate guanylyltransferase assay; format: functional; conditions: 10 µM
# [5] = biological target: T2, Arginase-2, mitochondrial (Homo sapiens) (UniProt P78540); experiment: in vitro enzyme assay to detect the production of urea directly proportional to the activity of Arginase II; format: functional; conditions: 33.3 µM; further: in the data most compounds retested in dose-response had high values
# T2 sequence (whole entry): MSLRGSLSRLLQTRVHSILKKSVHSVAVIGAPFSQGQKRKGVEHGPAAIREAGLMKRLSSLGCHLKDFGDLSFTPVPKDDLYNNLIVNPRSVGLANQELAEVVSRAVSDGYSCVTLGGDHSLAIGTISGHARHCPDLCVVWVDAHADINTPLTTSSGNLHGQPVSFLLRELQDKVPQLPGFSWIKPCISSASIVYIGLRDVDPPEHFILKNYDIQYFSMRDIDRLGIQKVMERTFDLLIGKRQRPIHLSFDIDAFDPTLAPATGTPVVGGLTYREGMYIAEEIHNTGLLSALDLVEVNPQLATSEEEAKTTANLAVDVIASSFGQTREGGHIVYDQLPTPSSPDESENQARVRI
# [6] = biological target: T3, Proteasome subunit beta (Trypanosoma cruzi) (UniProt O96673); experiment: Trypanosoma cruzi proteasome chymotrypsin-like activity (TcProtChymo) assay.; further: in the data most compounds retested in dose-response had high values; format: functional; conditions: 9.37 µM
# T3 sequence (whole entry): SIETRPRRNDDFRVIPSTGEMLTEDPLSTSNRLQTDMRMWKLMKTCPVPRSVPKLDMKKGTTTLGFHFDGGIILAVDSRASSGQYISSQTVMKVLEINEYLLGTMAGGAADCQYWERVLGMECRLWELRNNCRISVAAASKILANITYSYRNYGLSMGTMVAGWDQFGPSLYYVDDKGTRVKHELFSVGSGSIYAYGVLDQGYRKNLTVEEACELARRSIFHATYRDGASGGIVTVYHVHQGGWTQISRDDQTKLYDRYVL
# [7] = species on record: Homo sapiens; experiment: To identify inhibition of the IFN signalling (Jak-Stat) pathway via expression of an eGFP reporter gene under the control of an IFN-stimulated response element (ISRE) containing MxA promoter.; format: functional; conditions: 30 µM
# [8] = biological target: T4, Tyrosyl-tRNA synthetase, putative (Trypanosoma cruzi (strain CL Brener)) (UniProt Q4DSP6); experiment: Trypanosoma cruzi tyrosyl tRNA synthetase (TcYRS) _High Tyrosine SOP; format: functional; conditions: 30 µM; further: in the data most compounds retested in dose-response had high values
# T4 sequence (whole entry): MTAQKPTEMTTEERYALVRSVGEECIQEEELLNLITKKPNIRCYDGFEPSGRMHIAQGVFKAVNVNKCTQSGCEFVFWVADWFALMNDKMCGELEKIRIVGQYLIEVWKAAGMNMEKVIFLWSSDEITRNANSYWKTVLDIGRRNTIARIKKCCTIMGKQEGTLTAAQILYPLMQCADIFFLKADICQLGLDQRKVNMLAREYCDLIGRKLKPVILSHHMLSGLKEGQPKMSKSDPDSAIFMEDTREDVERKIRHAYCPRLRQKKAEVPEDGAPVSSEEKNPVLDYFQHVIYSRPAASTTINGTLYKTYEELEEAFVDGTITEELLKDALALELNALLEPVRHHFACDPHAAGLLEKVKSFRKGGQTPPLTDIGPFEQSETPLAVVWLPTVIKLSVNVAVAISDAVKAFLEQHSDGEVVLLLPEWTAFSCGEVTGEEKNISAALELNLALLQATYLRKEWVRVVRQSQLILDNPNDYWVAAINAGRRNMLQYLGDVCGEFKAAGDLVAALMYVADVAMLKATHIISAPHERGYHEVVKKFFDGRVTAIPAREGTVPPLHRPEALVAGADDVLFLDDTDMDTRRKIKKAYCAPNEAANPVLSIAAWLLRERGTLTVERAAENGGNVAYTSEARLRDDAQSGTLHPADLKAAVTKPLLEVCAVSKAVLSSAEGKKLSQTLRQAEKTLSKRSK
# [9] = biological target: T4, Tyrosyl-tRNA synthetase, putative (Trypanosoma cruzi (strain CL Brener)); experiment: Trypanosoma cruzi tyrosyl tRNA synthetase (TcYRS) SOP; format: functional; conditions: 30 µM
# [10] = biological target: Chromo domain-containing protein 1 (Saccharomyces cerevisiae (strain ATCC 204508 / S288c) (Baker's yeast)) (UniProt P32657); experiment: ScCHD-1 Enzyme Inhibition Assay; format: functional; conditions: 30 µM; further: in the data most compounds retested in dose-response had high values
# Chain of Chromo domain-containing protein 1 (Saccharomyces cerevisiae (strain ATCC 204508 / S288c) (Baker's yeast)) (P32657 whole entry, the tested form may be a part): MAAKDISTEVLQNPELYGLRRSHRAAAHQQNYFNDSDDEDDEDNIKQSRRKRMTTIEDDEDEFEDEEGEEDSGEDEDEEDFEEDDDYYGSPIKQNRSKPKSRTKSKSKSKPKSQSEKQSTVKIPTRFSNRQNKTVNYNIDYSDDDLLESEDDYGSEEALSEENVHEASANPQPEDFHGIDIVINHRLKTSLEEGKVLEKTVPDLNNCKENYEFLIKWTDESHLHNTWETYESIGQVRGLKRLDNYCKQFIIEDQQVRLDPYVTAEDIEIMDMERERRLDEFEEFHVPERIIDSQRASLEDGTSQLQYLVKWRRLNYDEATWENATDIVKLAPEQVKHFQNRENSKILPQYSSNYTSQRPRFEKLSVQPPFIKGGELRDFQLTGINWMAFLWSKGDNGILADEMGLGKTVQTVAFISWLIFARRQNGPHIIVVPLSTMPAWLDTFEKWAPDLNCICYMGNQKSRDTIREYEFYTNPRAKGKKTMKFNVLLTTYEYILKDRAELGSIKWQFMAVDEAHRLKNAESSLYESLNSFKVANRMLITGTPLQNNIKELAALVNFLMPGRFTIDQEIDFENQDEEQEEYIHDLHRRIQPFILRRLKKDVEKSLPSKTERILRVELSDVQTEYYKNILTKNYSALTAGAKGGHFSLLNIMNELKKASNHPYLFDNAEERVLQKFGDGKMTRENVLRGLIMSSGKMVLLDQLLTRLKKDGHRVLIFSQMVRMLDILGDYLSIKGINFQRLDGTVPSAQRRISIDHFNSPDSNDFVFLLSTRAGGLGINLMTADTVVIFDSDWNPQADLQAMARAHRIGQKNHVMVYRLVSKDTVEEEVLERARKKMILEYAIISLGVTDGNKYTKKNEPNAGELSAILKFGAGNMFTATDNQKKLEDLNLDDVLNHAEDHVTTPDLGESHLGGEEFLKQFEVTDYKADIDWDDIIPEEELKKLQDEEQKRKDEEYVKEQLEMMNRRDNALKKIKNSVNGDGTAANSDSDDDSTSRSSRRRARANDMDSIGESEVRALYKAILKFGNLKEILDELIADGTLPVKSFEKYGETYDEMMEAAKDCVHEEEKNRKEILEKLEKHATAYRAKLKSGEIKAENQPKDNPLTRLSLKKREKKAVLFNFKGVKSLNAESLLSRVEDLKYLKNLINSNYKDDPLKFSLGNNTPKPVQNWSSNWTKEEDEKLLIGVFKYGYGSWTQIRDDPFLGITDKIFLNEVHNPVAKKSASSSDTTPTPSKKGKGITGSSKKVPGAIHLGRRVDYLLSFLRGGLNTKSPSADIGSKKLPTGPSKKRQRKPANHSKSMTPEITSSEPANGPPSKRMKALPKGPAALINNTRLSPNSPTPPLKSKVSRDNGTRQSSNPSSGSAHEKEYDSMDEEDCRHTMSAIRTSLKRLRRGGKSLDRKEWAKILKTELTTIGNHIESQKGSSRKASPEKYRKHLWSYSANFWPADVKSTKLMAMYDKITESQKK
# Chain of Protein translocase subunit SecA (Escherichia coli (strain K12)) (P10408 whole entry): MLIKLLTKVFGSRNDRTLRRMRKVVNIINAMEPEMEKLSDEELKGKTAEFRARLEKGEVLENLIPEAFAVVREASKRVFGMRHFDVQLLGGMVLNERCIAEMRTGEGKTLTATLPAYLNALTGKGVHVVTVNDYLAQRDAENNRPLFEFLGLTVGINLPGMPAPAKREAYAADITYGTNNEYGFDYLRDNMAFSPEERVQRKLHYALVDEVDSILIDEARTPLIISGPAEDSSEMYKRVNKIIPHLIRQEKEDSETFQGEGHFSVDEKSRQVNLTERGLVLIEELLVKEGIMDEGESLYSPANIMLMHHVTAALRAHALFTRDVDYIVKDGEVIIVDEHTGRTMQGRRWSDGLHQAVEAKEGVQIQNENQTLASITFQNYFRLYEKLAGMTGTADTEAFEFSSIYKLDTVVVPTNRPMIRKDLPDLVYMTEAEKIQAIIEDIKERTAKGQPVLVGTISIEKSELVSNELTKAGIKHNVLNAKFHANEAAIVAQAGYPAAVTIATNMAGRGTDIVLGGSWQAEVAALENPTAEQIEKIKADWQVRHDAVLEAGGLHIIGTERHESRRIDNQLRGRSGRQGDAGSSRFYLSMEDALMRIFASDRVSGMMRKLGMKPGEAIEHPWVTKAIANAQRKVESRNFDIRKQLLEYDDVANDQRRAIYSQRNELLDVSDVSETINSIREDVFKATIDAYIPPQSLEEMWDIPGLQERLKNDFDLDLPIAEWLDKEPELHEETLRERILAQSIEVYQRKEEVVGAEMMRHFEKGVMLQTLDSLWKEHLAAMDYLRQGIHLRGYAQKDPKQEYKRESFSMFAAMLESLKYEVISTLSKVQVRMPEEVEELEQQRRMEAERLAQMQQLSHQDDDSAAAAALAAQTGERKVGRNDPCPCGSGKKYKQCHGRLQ
# Chain of Sialic acid-binding Ig-like lectin 9 (Homo sapiens) (Q9Y336 whole entry): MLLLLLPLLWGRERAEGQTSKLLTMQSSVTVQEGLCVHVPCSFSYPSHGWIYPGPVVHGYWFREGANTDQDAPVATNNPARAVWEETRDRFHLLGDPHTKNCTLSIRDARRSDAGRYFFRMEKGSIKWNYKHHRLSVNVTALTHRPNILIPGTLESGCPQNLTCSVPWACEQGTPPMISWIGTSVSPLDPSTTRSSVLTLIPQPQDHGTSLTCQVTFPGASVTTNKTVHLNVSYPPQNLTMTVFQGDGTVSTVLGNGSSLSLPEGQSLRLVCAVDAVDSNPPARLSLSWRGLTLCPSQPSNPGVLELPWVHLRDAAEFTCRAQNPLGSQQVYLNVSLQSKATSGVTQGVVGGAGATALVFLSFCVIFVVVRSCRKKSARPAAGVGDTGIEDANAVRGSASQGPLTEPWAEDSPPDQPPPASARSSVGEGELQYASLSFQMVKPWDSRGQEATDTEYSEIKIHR
SMILES,Percent Effect [1],Percent Effect [2],Percent Effect [3],Percent Effect [4],Percent Effect [5],Percent Effect [6],Percent Effect [7],Percent Effect [8],Percent Effect [9],Percent Effect [10]
c1ncn(CC2CCCN2Cc2cn3ccsc3n2)n1 (stereo not given),-3.52%,5.13%,-17.1%,7.61%,-1.23%,-4.86%,-3.77%,2.39%,6.02%,1.9%
Cc1[nH]ncc1C(=O)N1CCN(CC(O)C(C)(C)C)CC1 (stereo not given),-2.19%,17.9%,-6.77%,7.23%,-2.46%,8.79%,-1.39%,6.22%,20.5%,-6.95%
CS(=O)(=O)c1cccc(C(N)c2ccc(F)c(F)c2)c1 (stereo not given),-6.37%,5.33%,1.99%,-2.81%,-2.66%,4.16%,23.5%,7.89%,15.4%,-9.26%
Cc1cc(N2CCC(CC(N)=O)CC2)nc(-c2ccncc2)n1,-7.29%,13%,10.8%,-1.87%,3.07%,11.1%,-5.86%,7.84%,21.2%,-6.28%
Cc1nn2cccnc2c1C(=O)N1CCCC(n2ccnc2)C1 (stereo not given),0.231%,13.3%,-7.92%,-2.21%,0%,8.23%,2.09%,3.68%,12.8%,-11.1%
CC(C)c1cc(N2CCC(CCC(=O)NC3CC3)CC2)n2nccc2n1,-2.45%,5.41%,2.79%,-0.097%,2.45%,9.76%,7.29%,4.79%,12.2%,-3.08%
O=C(Cc1ccccc1Cl)N1CCCC(n2cncn2)C1 (stereo not given),-7.8%,5.13%,0.737%,-2.91%,4.51%,-2.65%,22.2%,2.39%,8.43%,1.66%
Cn1cc(CN2CCC3(CC(=O)N(c4ccc5c(c4)OCO5)C3)C2)cn1 (stereo not given),-2.97%,1.3%,-2.34%,1.85%,-2.43%,-1.15%,4.19%,4.74%,5.13%,-0.178%
Cn1c(Cn2cccn2)nnc1C1CCCN(c2ccncc2F)C1 (stereo not given),-3.83%,10.8%,2.04%,-2.62%,0.35%,12%,27.1%,2.66%,12.2%,0.18%
COc1c(C2CCCN2Cc2c(C)noc2C)c(C)nn1C (stereo not given),-5.49%,-2.67%,0.668%,5.82%,1.33%,6.19%,-12.5%,0.526%,5.13%,-8.53%
Cc1ccc([C@@H]2CN(C(=O)c3ccc[nH]3)C[C@H]2NC(=O)C2CC2)cc1,-2.9%,5.41%,1.4%,-4.56%,-3.85%,17.3%,30.6%,2.66%,7.32%,-6.72%
COCC(=O)N1CCC(c2nccnc2Oc2cccnc2C)CC1,0.43%,14.7%,-6.2%,-3.35%,4.87%,15.6%,-0.132%,0%,7.5%,-22.1%
Cc1ccc2cc(C(=O)NCCn3nc4ccccn4c3=O)[nH]c2c1,-1.72%,10.3%,-11.1%,-8.36%,1.23%,16.3%,19.6%,-1.44%,1.21%,-7.76%
CCc1nc(C2CCCN2C(=O)c2ccc3c(c2)nnn3CC)no1 (stereo not given),-3.49%,0%,5.14%,-1.41%,0%,3.99%,11.6%,2.63%,0%,-12.3%
O=C(NCCCn1ccnc1)N1CCCC1c1cccs1 (stereo not given),-1.21%,12.8%,-12.2%,6.67%,8.2%,11%,-4.65%,7.18%,18.1%,-5.02%
CN(C)S(=O)(=O)N1CCN(C(=O)c2ccc3ccn(C)c3c2)CC1,-5.48%,8.11%,12%,5.72%,8.74%,13.9%,5.78%,2.66%,9.76%,-5.25%
CNc1ccc(CC2CCCN(C(=O)c3cnc(C)nc3)C2)nn1 (stereo not given),0.212%,12%,-9.66%,-0.197%,4.87%,17.1%,12.2%,5.29%,12.5%,-20.6%
CCc1nc(CN(C)C2CCN(CCS(C)(=O)=O)C2)no1 (stereo not given),-1.27%,18.7%,-4.89%,0%,-1.77%,16.9%,4.92%,5.79%,17.9%,-5.25%
CN1CCN(C(=O)c2cccc(OCc3cscn3)c2)CC1,-6.48%,2.56%,-10.9%,-3.1%,-0.41%,-1.62%,19.3%,0.478%,6.02%,5.6%
CN1CCN(c2cc(CNC(=O)c3ccc(=O)n(C)c3)ccn2)CC1,-2.29%,20.5%,-8.46%,7.04%,2.87%,13.9%,13.3%,-0.478%,22.9%,-8.95%
CCc1nccn1C1CCCN(C(=O)c2csc(COC)n2)C1 (stereo not given),-5.68%,10.4%,12.8%,-5.78%,-1.43%,7.89%,13.9%,4.9%,9.41%,-5.76%
CC(C)NC(=O)Nc1ccc(CNCc2cccc(C#N)c2)cc1,2.25%,20.8%,4.68%,0.933%,-0.615%,6.84%,0.521%,9.8%,28.2%,-12.8%
CCNc1nc2c(s1)C(=O)CN(C(=O)NCCc1ccccc1)C2,-3.42%,5.33%,-0.604%,-6.43%,3.99%,-1.95%,9.15%,1.58%,2.56%,2.08%
